PLK1 PBD inh = blocks phosphopeptide binding to human PLK1 polo-box domain. P53350. AID 720504. 360,000 tested, 2.8% active. Potency, µM, actives largely listed as inhibitors. Plk1 PBD binding of FITC phosphopeptide, fluorescence polarization; note: series mostly up to about 57 µM; nearly all actives have a fitted effect of over 65% in size
TDP1 cell CPT = growth inhibition of DT40 Tdp1-/-;hTDP1 cells with camptothecin (screen for TDP1 inhibitors). chicken DT40 Tdp1-/-;hTDP1 cells + 20 nM CPT, ATP luminescence, 48 h. 420,000 tested, 12% active. Potency, µM (highest dose often 46.2 µM), usual class: inhibitors; note: nearly all actives have a fitted effect of over 55% in size
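Cell growth measured by CellTiter-Glo luminescence after a minimum 48 h, 37 C compound exposure with 20 nM CPT in Tdp1-knockout DT40 cells stably expressing hTDP1, seeded 400/well; qHTS titration format.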
GCN5L2 inh = inhibitors of human GCN5L2 histone acetyltransferase. Potency, µM (doses to about 58.9 µM), most hits filed as inhibitors. GCN5L2 HAT assay, ThioGlo1 CoA-SH fluorescence. 390,000 tested, 0.21% active. Q92830
Target sequence (Q92830 whole entry, looked up): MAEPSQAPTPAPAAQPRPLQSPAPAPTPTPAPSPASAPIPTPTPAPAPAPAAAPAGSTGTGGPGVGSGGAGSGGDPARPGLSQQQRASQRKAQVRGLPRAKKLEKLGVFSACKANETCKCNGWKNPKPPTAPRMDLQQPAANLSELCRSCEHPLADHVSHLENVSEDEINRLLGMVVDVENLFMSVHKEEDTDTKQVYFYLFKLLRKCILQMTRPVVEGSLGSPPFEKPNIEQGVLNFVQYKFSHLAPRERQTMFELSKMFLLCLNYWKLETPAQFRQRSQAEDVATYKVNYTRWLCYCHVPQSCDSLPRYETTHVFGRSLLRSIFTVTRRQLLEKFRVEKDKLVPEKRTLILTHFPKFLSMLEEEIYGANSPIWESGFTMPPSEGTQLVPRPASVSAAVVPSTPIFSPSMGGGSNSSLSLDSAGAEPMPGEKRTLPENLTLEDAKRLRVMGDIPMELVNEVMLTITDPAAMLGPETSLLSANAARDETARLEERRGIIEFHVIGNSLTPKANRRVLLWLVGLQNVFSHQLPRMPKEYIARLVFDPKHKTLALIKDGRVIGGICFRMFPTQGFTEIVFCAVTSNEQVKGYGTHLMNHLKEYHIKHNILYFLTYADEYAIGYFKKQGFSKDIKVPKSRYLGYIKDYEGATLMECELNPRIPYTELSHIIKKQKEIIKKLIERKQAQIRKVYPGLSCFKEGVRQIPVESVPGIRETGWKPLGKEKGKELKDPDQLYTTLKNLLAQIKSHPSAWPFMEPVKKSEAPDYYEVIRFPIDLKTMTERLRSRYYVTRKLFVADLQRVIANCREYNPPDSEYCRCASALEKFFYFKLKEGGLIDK
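qHTS, 1536-well. 20nM enzyme, pH 7.5 HEPES/EDTA/Tween-20 buffer; 15 min compound preinc., RT. Start: 75uM H3(1-25), 70uM AcCoA, 50uM ThioGlo1. Read Ex340/Em540 at t=0 (autofluorescence flag) and t=20 min.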
TDP1 inh = blocks human tyrosyl-DNA phosphodiesterase 1. 350,000 tested, 0.28% active. Potency, µM (titrated, usually from 130 µM), hits mostly inhibitors. Q9NUW8. recombinant TDP1, AlphaScreen DNA substrate cleavage; note: nearly all actives have a fitted effect of over 40% in size
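Recombinant E. coli-expressed Tdp1 (1 nM) preincubated with compound 15 min at RT, then 5'-biotin/3'-phosphotyrosine-FITC DNA substrate (15 nM) added for 5 min. AlphaScreen beads (10 ug/ml) added, 10 min RT; tyrosine-FITC cleavage read as signal loss.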
DT40 TDP1 no CPT = qHTS for Inhibitors of human tyrosyl-DNA phosphodiesterase 1 (TDP1): qHTS in cells in absence of CPT | DT40 Tdp1-/- hTDP1 cells, no CPT, ATP luminescence, 48 h | Potency, µM (series often up to 46.2 µM), actives largely listed as inhibitors | 420,000 tested, 15% active | AID 686978, 2013; note: nearly all actives have a fitted effect of over 55% in size
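Stably hTDP1-transfected Tdp1-null chicken DT40 cells were treated with library compounds minus camptothecin and grown for at least 48 hr at 37 °C, after which cellular ATP was quantified by luminescence.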
VDR inh = vitamin D3 receptor (human) inhibition; P11473; 400,000 tested, 0.93% active; AID 504847; Potency, µM, hits mostly inhibitors; VDR-SRC2-3 peptide fluorescence polarization, 2 h
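Two reagent solutions held at 4 deg C in the dark were dispensed, compounds pinned at 23 nl, and the mixture incubated 2 h at room temperature. Read-out: fluorescence polarization of VDR–SRC2-3 peptide binding.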
Each line names hits and unclear results; the compound was inactive in the other large screens. Only some compounds are listed: those with a hit (about 18% of all), similar ones and a draw of the others. Calls come from the whole dose curve; as a rule, active = well fitted curve in the direction sought with a large enough effect; inconclusive = small, poorly fitted or top-dose-only effect, or another doubt; inactive = no such curve, though single readings can be large; an effect the other way counts as inactive or inconclusive.

Cc1ccc(CCNC(=O)CCn2nc(-c3ccccc3)ccc2=O)cc1	TDP1 cell CPT inconclusive (no result: PLK1 PBD inh)
COc1cc2oc(=O)cc(-c3cccc(-c4ccc(C(F)(F)F)cc4)c3)c2c(OC)c1OC	TDP1 cell CPT 23µM, DT40 TDP1 no CPT 15µM
COC(=O)CC1[C@@]2(C)C[C@@]34OC5(C)OC6(CC[C@@]7(C)C(c8ccoc8)OC(=O)C(C(C)=O)C7[C@]6(O5)C(O)[C@@]3(O)C2O)[C@]14C (stereo not given in full)	none (no result: PLK1 PBD inh)
COCCOC(=O)c1c(C)n(C)c2ccc(OC(=O)N3CCOCC3)cc12	none
COc1ccc(C2=NN(S(C)(=O)=O)C(c3cccs3)C2)cc1 (stereo not given)	none
Cc1cc(Nc2ccc(C)c(Cl)c2)n2nc(Cc3ccccc3)nc2n1	TDP1 cell CPT inconclusive, DT40 TDP1 no CPT inconclusive (no result: PLK1 PBD inh)
COc1ccccc1/C=C(/C(=O)OCC(=O)Nc1cc(C)ccc1C)c1ccccc1	TDP1 cell CPT 26µM, DT40 TDP1 no CPT 21µM
Cc1ccc(-c2ccc(=O)n(Cc3cc(C)ccc3C)n2)cc1	PLK1 PBD inh inconclusive, TDP1 cell CPT inconclusive, DT40 TDP1 no CPT 21µM
Cc1cc(N2CCN(C)CC2)nc2ccc(NC(=O)c3ccc(Br)o3)cc12	TDP1 cell CPT inconclusive, DT40 TDP1 no CPT 18µM
CCC(=O)N1Cc2cc(C(=O)Nc3nccs3)nc(-c3cccc(-c4ccccc4OC)c3)c2[C@@H]1CCO	TDP1 cell CPT 4.6µM, DT40 TDP1 no CPT 4.6µM (no result: GCN5L2 inh, TDP1 inh, VDR inh)
O=C(CCSCCC(=O)NCc1ccccc1)NCc1ccccc1	none
COc1cc(C2c3cc4c(cc3OC(C)(N3CCCC3)C2C)OCO4)cc(OC)c1OC (stereo not given)	TDP1 cell CPT 1.2µM, DT40 TDP1 no CPT 1.2µM (no result: GCN5L2 inh, TDP1 inh)
CCOC(=O)c1c(NC(=O)C(=O)N/N=C/c2ccc(O)c(OC)c2)sc2c1CCCCC2	TDP1 cell CPT inconclusive, DT40 TDP1 no CPT 23µM
Cc1nc2ccc(C(=O)N(C)Cc3ccco3)cn2c1N(C)CC1CCCCC1	TDP1 cell CPT 18.4µM, DT40 TDP1 no CPT 13µM (no result: GCN5L2 inh, TDP1 inh, VDR inh)
COc1ccc(CN2C[C@H](Cc3ccccc3)[C@@H](CC(=O)Nc3ccccc3)C2=O)cc1	TDP1 cell CPT 22µM, DT40 TDP1 no CPT 16µM (no result: TDP1 inh)
COc1cc(C(=O)N/N=C(\C)c2ccc3c(c2)OCO3)cc(OC)c1OC	PLK1 PBD inh inconclusive, TDP1 cell CPT 1.64µM, DT40 TDP1 no CPT 1.64µM
COc1ccc(NC(=O)C[C@H]2C(=O)N(Cc3ccccc3)C[C@@H]2C)cc1	none (no result: GCN5L2 inh, TDP1 inh, VDR inh)
CCNC(=O)N1CCCC(C(=O)c2ccc(OC)c(OC)c2)C1 (stereo not given)	none
O=C(CN1C(=O)CCS(=O)(=O)c2ccccc21)Nc1ccc(Cl)cc1	none
O=C(/C=C/c1ccccc1Cl)N(c1ccccn1)C1CCCCC1	TDP1 cell CPT inconclusive, DT40 TDP1 no CPT 16µM
Cc1ccc(C(=O)NCC(C)NC(=O)c2ccc(C)c([N+](=O)[O-])c2)cc1[N+](=O)[O-] (stereo not given)	TDP1 cell CPT inconclusive, DT40 TDP1 no CPT 15µM, VDR inh inconclusive (no result: GCN5L2 inh, TDP1 inh)
Cc1ccc(F)cc1NC(=O)C1CC(=O)N(Cc2ccccc2)C1 (stereo not given)	none (no result: GCN5L2 inh, TDP1 inh, VDR inh)
CSc1ncc(Cl)c(C(=O)Nc2cccc(C)c2)n1	none
COc1ccc(C(=O)NCC(c2ccc(N(C)C)cc2)N2CCc3ccccc32)cc1OC (stereo not given)	TDP1 cell CPT 5.17µM, DT40 TDP1 no CPT 6.51µM (no result: PLK1 PBD inh)
Cn1cc(C(=O)NCc2ccc(F)cc2)cn1	PLK1 PBD inh 24µM
CCC(C)(C)C1CCc2c(sc(NC(=O)c3ccccc3C(=O)O)c2C#N)C1 (stereo not given)	PLK1 PBD inh 27µM, GCN5L2 inh inconclusive, DT40 TDP1 no CPT inconclusive
COc1ccc(S(=O)(=O)N2CCc3ccccc32)cc1C(=O)N1CCOCC1	none
O=C(Nc1ccccc1C(=O)N1CCCC1)c1ccc(Cl)c([N+](=O)[O-])c1	DT40 TDP1 no CPT inconclusive
NC(=O)c1cc(S(=O)(=O)NCCCc2ccccc2)cs1	PLK1 PBD inh 26.7µM, TDP1 cell CPT inconclusive, DT40 TDP1 no CPT inconclusive (no result: TDP1 inh)
CCN(CC)C(=O)[C@H]1CC(CC(=O)NCC23CC4CC(CC(C4)C2)C3)C(=O)N2CCc3c([nH]c4ccc(OC)cc34)[C@]12C (stereo not given in full)	TDP1 cell CPT 21µM, DT40 TDP1 no CPT 13µM
CCOC(=O)c1cc(-c2ccccc2)sc1NC(=O)CC(C)C	DT40 TDP1 no CPT inconclusive
CC(C)(C)c1ccc(C(=O)NNc2cc(N3CCCCC3)nc(N3CCCCC3)n2)cc1	TDP1 cell CPT 25.9µM, DT40 TDP1 no CPT inconclusive
CCOC(=O)CC(NS(=O)(=O)c1ccc(OC)c(C)c1)c1cccc([N+](=O)[O-])c1 (stereo not given)	none
CSc1ccccc1NC(=O)CN1CCN(S(=O)(=O)c2ccccc2[N+](=O)[O-])CC1	none
COc1ccc([C@@H]2CC(=O)c3c(O)cc(O[C@@H]4O[C@H](CO[C@@H]5O[C@@H](C)[C@H](O)[C@@H](O)[C@H]5O)[C@@H](O)[C@H](O)[C@H]4O)cc3O2)cc1	none (no result: PLK1 PBD inh, TDP1 cell CPT, DT40 TDP1 no CPT)
Cc1cccc(CSc2nc(-c3cccc(C)c3)nc3c2Cc2c(CO)cnc(C)c2O3)c1	TDP1 cell CPT inconclusive, DT40 TDP1 no CPT inconclusive (no result: PLK1 PBD inh)
Cc1ccc(C(=O)NC(=S)Nc2cccc(NC(=O)c3ccccc3)c2)cc1[N+](=O)[O-]	TDP1 cell CPT inconclusive, DT40 TDP1 no CPT 16µM
Cc1ccc(Nc2nc(-c3sc(NC(=O)c4cccc(Cl)c4)nc3C)cs2)cc1	none (no result: PLK1 PBD inh, TDP1 cell CPT, DT40 TDP1 no CPT, VDR inh)
CCN1C(=O)[C@H]2[C@@H](c3ccc(-c4ccc(Cl)c(Cl)c4)cc3)N[C@@](C)(C(=O)OC)[C@H]2C1=O	TDP1 cell CPT 8.2µM, DT40 TDP1 no CPT 8.2µM
COc1cc(OC)c2c(OC)c(-c3ccc4c(c3)OCO4)c(=O)oc2c1	none (no result: PLK1 PBD inh)
CCOC(=O)C(=O)c1c(C)cc2ccccn12	PLK1 PBD inh inconclusive
O=C(NCc1cccc(F)c1)c1ccc2nc(N3CCOCC3)sc2c1	none (no result: TDP1 inh)
COc1ccc(CNC(=O)C2CC(C)=C(C)CC2C(=O)O)cc1 (stereo not given)	TDP1 cell CPT 9.2µM, DT40 TDP1 no CPT 9.2µM
COc1ccccc1-c1cccc(-c2nc(C(=O)Nc3nccs3)cc3c2[C@@H](CCO)N(C(=O)CC2CC2)C3)c1	TDP1 cell CPT 18µM, DT40 TDP1 no CPT 12µM (no result: GCN5L2 inh, TDP1 inh, VDR inh)
O=C(c1nn2c(C(F)(F)F)cc(-c3ccccc3)nc2c1Cl)N1CCN2CCCC2C1 (stereo not given)	TDP1 cell CPT 21µM, GCN5L2 inh inconclusive, DT40 TDP1 no CPT inconclusive
COc1ccc(-c2csc(NC(=O)CCN3C(=O)C4CC=CCC4C3=O)n2)cc1OC (stereo not given)	TDP1 cell CPT 21µM, DT40 TDP1 no CPT 18µM
Cc1cc(C)n2c(NC3CCCCC3)c(CC(C)C)nc2n1	TDP1 cell CPT inconclusive, DT40 TDP1 no CPT 18µM (no result: GCN5L2 inh, TDP1 inh, VDR inh)
CCCN(CCC)C(=O)c1cc2c(=O)n3cccc(C)c3nc2s1	TDP1 cell CPT inconclusive, DT40 TDP1 no CPT 18.4µM
